Hit rate of the full screen: of about 65,000 compounds, about 100 (0.15%) were called active. This excerpt belongs to a sample that is enriched for actives. Values without a mark were called inactive.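 The calls were made as follows: active = inhibition above about 50% (limit read from the data); inconclusive = inhibition over screen mean plus 3 SD, below that limit; inactive = the rest.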
What follows are compounds tested against Dual specificity protein phosphatase 1 (Homo sapiens) (UniProt P28562) (assay: MKP-1 phosphatase inhibitors, primary screen, biochemical, in vitro (AID 374;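 also: 0% = DMSO max control wells and 100% = wells with enzyme stopped by NaOH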)). Conditions: recombinant MKP-1, OMFP hydrolysis fluorescence; hits give high values;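 compounds tested at a single concentration somewhere between 10 and 100 µM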.
Chain of Dual specificity protein phosphatase 1 (Homo sapiens) (P28562 whole entry, looked up): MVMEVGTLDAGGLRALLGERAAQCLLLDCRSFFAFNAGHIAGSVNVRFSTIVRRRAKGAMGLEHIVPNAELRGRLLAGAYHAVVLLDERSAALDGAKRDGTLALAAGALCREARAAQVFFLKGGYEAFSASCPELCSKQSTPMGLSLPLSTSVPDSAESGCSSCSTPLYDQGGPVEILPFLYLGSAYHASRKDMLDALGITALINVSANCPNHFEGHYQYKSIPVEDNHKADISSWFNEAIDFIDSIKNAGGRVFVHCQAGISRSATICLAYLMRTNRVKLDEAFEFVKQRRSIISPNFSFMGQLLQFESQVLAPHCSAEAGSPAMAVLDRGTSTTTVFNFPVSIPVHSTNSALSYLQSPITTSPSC

Question: Which inhibition does the source give for `Cc1nc2nc3c(cn2n1)C(=O)CC(c1ccccc1)C3` (stereo not drawn) here?
Answer: -8.11%

Question: How did the inhibition turn out when `Cc1cc(C)c(NC(=O)CS(=O)CC(=O)Nc2cccnc2)c(C)c1` (stereo not drawn) was run?
Answer: -12.3%

Question: For `CN(C)CCCn1c(N)c(C#N)c2nc(C#N)c(C#N)nc21`, which inhibition is on record?
Answer: 2.01%

Question: How did the inhibition turn out when `COc1ccc(OCC(=O)N2CCN(C(=O)COc3ccccc3)CC2)cc1` was run?
Answer: 3.4%

Question: With `CC(=O)N(CN1C(=O)C2CC=CCC2C1=O)c1cccc(Cl)c1` (stereo not drawn) as the compound, how does the inhibition read?
Answer: 4.23%

Question: `COc1ccc(S(=O)(=O)Nc2ccc(S(=O)(=O)N3CCCCC3)cc2)cc1OC` was tested. Which inhibition did it give?
Answer: -11.3%

Question: How did the inhibition turn out when `Cc1nnc(NC(=O)CSc2nccn2-c2cccc(C)c2C)s1` was run?
Answer: -0.12%

Question: `CCN1C(=O)CS/C1=N\c1nccs1` was tested. Which inhibition did it give?
Answer: 2.24%

Question: Which inhibition does the source give for `O=C(Oc1ccc2c(c1)CCC2)N1CCOCC1` here?
Answer: -9.77%

Question: For `O=C(Cn1nnc2ccccc2c1=O)Nc1cc(C(F)(F)F)ccc1N1CCOCC1`, which inhibition is on record?
Answer: 36.2%

Question: How did the inhibition turn out when `Cc1cccc(N2C(=O)SC(N(CC(=O)O)c3cccc(C)c3)C2=O)c1` (stereo not drawn) was run?
Answer: 11.8%

Question: How did the inhibition turn out when `CCO/C([O-])=N/c1c[n+](N2CCOCC2)no1` was run?
Answer: -14.5%

Question: How did the inhibition turn out when `CCCC(=O)Nc1c(O)c2ccccc2[nH]c1=O` was run?
Answer: 24%

Question: For `CCN(CC(=O)Nc1ccc2c(c1)OCCO2)Cc1cc(=O)oc2cc(C)c(C)cc12`, which inhibition is on record?
Answer: 12.7%

Question: Which inhibition does the source give for `COc1cccc(N2CCN(C3CC(=O)N(c4ccc(Cl)cc4)C3=O)CC2)c1` (stereo not drawn) here?
Answer: 9.47%

Question: `COc1ccccc1Oc1ccc(S(=O)(=O)Nc2cccnc2)cc1` was tested. Which inhibition did it give?
Answer: -6.18%

Question: `CCOC(=O)N1CCN(C(=O)c2ccc(CN(c3ccc(C)c(C)c3)S(C)(=O)=O)cc2)CC1` was tested. Which inhibition did it give?
Answer: 6.83%

Question: `Cc1ccnc(N2CCN(C(=O)CSc3nc4ccccc4nc3N3CCCCC3)CC2)c1` was tested. Which inhibition did it give?
Answer: 6.59%

Question: Which inhibition does the source give for `Cc1oc2nc(SCC(=O)NCc3cccnc3)nc(N)c2c1C` here?
Answer: 32.5%

Question: How did the inhibition turn out when `COc1ccc(-n2ncc3c(N4CCc5ccccc54)ncnc32)cc1` was run?
Answer: -0.04%

Question: `CC(C)C(C(=O)NC1CCCCC1)N(CC1CCCO1)C(=O)CNS(=O)(=O)c1ccc(F)cc1` (stereo not drawn) was tested. Which inhibition did it give?
Answer: 42%

Question: With `CCC1CCCCN1CCCNC(=O)Cn1nc(-c2ccccc2)ccc1=O` (stereo not drawn) as the compound, how does the inhibition read?
Answer: 0.39%

Question: `O=S1(=O)CC(NCc2ccccc2)C(Nc2ccc(Cl)cc2)C1` (stereo not drawn) was tested. Which inhibition did it give?
Answer: -10.7%

Question: `CN1c2ccccc2-c2nc3ccccc3n2C1c1ccco1` (stereo not drawn) was tested. Which inhibition did it give?
Answer: -25.5%

Question: For `CC(=O)N1CCN(c2cccc(C)c2C)CC1`, which inhibition is on record?
Answer: 9.16%

Question: How did the inhibition turn out when `O=C(Nc1ccc(S(=O)(=O)N2CCCCC2)cc1)c1cnccn1` was run?
Answer: -0.35%

Question: For `Cc1nc2ccccc2cc1O`, which inhibition is on record?
Answer: -1.94%

Question: `CC1=NCCN1S(=O)(=O)c1ccc(Br)c(C)c1` was tested. Which inhibition did it give?
Answer: -0.35%

Question: `O=C(CSc1nc2[nH]ncc2c(=O)n1-c1ccccc1)N1CCCc2ccccc21` was tested. Which inhibition did it give?
Answer: 50.2% (active)

Question: Which inhibition does the source give for `O=S(=O)(NCCOc1cccc2cccnc12)c1ccc(F)cc1` here?
Answer: -4.61%

Question: `O=C(NCC(F)(F)F)Nc1nnc(C(F)(F)F)s1` was tested. Which inhibition did it give?
Answer: -9.86%

Question: For `CCOC(=O)C1CCN(C(=O)CSc2cc(=O)n(C)c3ccccc23)CC1`, which inhibition is on record?
Answer: 3.52%

Question: With `CC(C)C[C@H](NC(=O)Nc1cccc(C(F)(F)F)c1)C(=O)O` as the compound, how does the inhibition read?
Answer: -11.4%

Question: For `CCc1ccccc1NC(=O)CSc1nnc([C@@H](NC(=O)OC(C)(C)C)C(C)CC)o1` (stereo partly drawn), which inhibition is on record?
Answer: 27.6%

Question: `O=C(NC(=O)c1ccc(Cl)c(Cl)c1)OC1CCS(=O)(=O)C1` (stereo not drawn) was tested. Which inhibition did it give?
Answer: 0.18%

Question: For `O=C1c2cccnc2C(Nc2ccc(S(=O)(=O)N3CCCCCC3)cc2)N1Cc1ccccc1` (stereo not drawn), which inhibition is on record?
Answer: 51.4% (active)

Question: How did the inhibition turn out when `COc1cccc2cc(C(=O)N(C)C)c(=O)oc12` was run?
Answer: -3.65%

Question: For `CC(C)[C@H](NC(=O)Nc1ccc(S(N)(=O)=O)cc1)C(=O)O`, which inhibition is on record?
Answer: -4.12%

Question: With `CC(C)(C)n1nc2c(c1NC(=O)c1ccc(S(=O)(=O)N3CCCC3)cc1)CS(=O)C2` (stereo not drawn) as the compound, how does the inhibition read?
Answer: 1.54%

Question: `CC(C)CNC(=O)C1CCCN(S(=O)(=O)c2ccc(-n3cnnn3)cc2)C1` (stereo not drawn) was tested. Which inhibition did it give?
Answer: 10.4%

Question: `CC(CN1CCCCC1)OC(=O)c1ccccc1Cl` (stereo not drawn) was tested. Which inhibition did it give?
Answer: -18.9%

Question: Which inhibition does the source give for `O=C(NCCN1CCOCC1)c1ccc2c(c1)ncn2C1CCCC1` here?
Answer: -1.23%

Question: Which inhibition does the source give for `O=C(Nc1cnccn1)c1cccnc1` here?
Answer: 35.7%

Question: `Cc1cccc(N2CCN(C(=O)c3cc4c(=O)[nH]c5ccccc5c4n3C)CC2)c1C` was tested. Which inhibition did it give?
Answer: 50.9% (active)

Question: For `Cc1c(C)c2cc3c4c(oc3c(C)c2oc1=O)CCCC4`, which inhibition is on record?
Answer: 10%

Question: `Cc1ccc(-c2noc(CSc3nnnn3-c3ccccc3)n2)cc1` was tested. Which inhibition did it give?
Answer: 0.15%

Question: `Cc1nn(CC(=O)Nc2ccc3c(c2)nc(CN2CCCCC2)n3C)c(=O)c2ccccc12` was tested. Which inhibition did it give?
Answer: 21.5%

Question: For `CCC(=O)c1cc2c(cc1NC(=O)c1cccs1)OCCO2`, which inhibition is on record?
Answer: 1.58%

Question: For `CCOC(=O)C1CCCN(C(=O)c2cncc(Br)c2)C1` (stereo not drawn), which inhibition is on record?
Answer: -1.24%

Question: How did the inhibition turn out when `CCC(C(=O)Nc1ncccn1)(C(F)(F)F)C(F)(F)F` was run?
Answer: -11.8%

Question: With `CCOc1ccc2nc(SC(CC)C(=O)Nc3cc(C)on3)sc2c1` (stereo not drawn) as the compound, how does the inhibition read?
Answer: 2.57%

Question: `COC(=O)C(C)n1cnc2c(nnn2-c2cccc(Cl)c2)c1=O` (stereo not drawn) was tested. Which inhibition did it give?
Answer: -3.96%

Question: With `Cc1cccc(N2CCN(C(c3ccccc3)c3nnnn3CC3CCCO3)CC2)c1C` (stereo not drawn) as the compound, how does the inhibition read?
Answer: 20.8%

Question: With `c1csc(CN2CCN(Cc3cccs3)C2c2cccs2)c1` as the compound, how does the inhibition read?
Answer: -1.36%

Question: With `O=C(Cn1nnc(-c2ccc(CN3CCOCC3)cc2)n1)NC1CCCCC1` as the compound, how does the inhibition read?
Answer: -10.1%

Question: With `CCSC(C)CC1C/C(=N/O)c2c(C)noc2C1` (stereo not drawn) as the compound, how does the inhibition read?
Answer: 12.5%

Question: `Cc1cccc(C)c1NC(=O)N1CC=C(n2c(=O)[nH]c3ccccc32)CC1` was tested. Which inhibition did it give?
Answer: -1.96%

Question: How did the inhibition turn out when `O=c1c2ccccc2nc(CSc2nnnn2-c2ccccc2)n1-c1ccccc1` was run?
Answer: 11.8%

Question: `COc1ccc(CCN2CNc3c(c(=O)n(C)c(=O)n3C)C2)cc1OC` was tested. Which inhibition did it give?
Answer: -8.44%

Question: For `Cc1ccc2nc(NCCCNC(=O)c3cnccn3)c(C#N)cc2c1`, which inhibition is on record?
Answer: 16.8%

Question: Which inhibition does the source give for `CCOc1cc(/C=N/n2cnnc2)c(Br)cc1O` here?
Answer: -7.39%

Question: How did the inhibition turn out when `COCCOC(=O)C1=C(C)N=c2s/c(=C\c3cccs3)c(=O)n2C1c1cccs1` (stereo not drawn) was run?
Answer: -3.72%

Question: For `C=CCn1c(=O)c2ccccc2n2c(SCC(=O)N3CCCc4ccccc43)nnc12`, which inhibition is on record?
Answer: 12.1%

— PubChem BioAssay AID374 (University of Pittsburgh Molecular Library Screening Center, 2006)
